Vif-A3F inh: qHTS for Inhibitors of Vif-A3F Interactions: qHTS. HeLa A3F-eYFP + Vif (tagged APOBEC3F with the HIV-1 protein that degrades it), YFP fluorescence increase. Potency, µM (doses to about 46.1 µM), inactives show top-dose activity, negative = active. actives 0.2% (n = 390,000). AID 602313, 2012; further: potency means the concentration at half of the fitted maximal effect; % of control where 0% means no effect; nearly all actives have a fitted effect of over 65% in size
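Fluorescence increase (Ex 488/Em 500-530) after overnight compound treatment at 37 deg C flags inhibition of Vif-driven A3F-eYFP loss in stable HeLa A3F-eYFP/Vif cells seeded overnight beforehand.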
IL-1B inflam inh: qHTS for Inhibitors of Inflammasome Signaling: IL-1-beta AlphaLISA Primary Screen. AID 743279, 2014. activity change, % at 57.5 µM. THP-1 LPS/ATP IL-1B secretion, AlphaLISA, 16 h; active compounds read low. actives 4.7% (n = 360,000); in the data active means activity change below about -50%; inconclusive means mostly about -30% to -49%; further: on the % scale 0 is the no-effect control and ±100 the full control effect
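Secreted IL-1B measured by AlphaLISA bead assay after 16 h compound exposure of THP-1 cells; compounds (final up to 57.5 uM) added 1 h before LPS (250 ng/mL) and ATP (1.25 mM) stimulation; lower signal means less secretion.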
MCF10A rereplic: A quantitative high throughput screen for small molecules that induce DNA re-replication in MCF 10a normal breast cells; MCF 10A DNA re-replication, Hoechst nuclear intensity, 48 h; Potency, µM (doses to about 46.1 µM), for inactives: top-dose activity, positive = re-replication, actives largely listed as activators; actives 2.9% (n = 350,000); further: potency means the concentration at half of the fitted maximal effect; % of control where 0% means no effect; nearly all actives have a fitted effect of over 50% in size
Vif-APOBEC3G blk: qHTS for Inhibitors of Vif-A3G Interactions: qHTS | DNA dC->dU-editing enzyme APOBEC-3G (Homo sapiens), Q9HC16 | HeLa A3G-eYFP + Vif (tagged APOBEC3G with the HIV-1 protein that degrades it), YFP fluorescence, overnight | Potency, µM (top dose mostly 46.1 µM), without a hit: top-dose activity, negative = active, most hits filed as inhibitors | actives 0.076% (n = 410,000) | AID 602310, 2012; further: potency means the concentration at half of the fitted maximal effect; on the % scale 0 is the no-effect control and ±100 the full control effect; nearly all actives have a fitted effect of over 60% in size
Target sequence (Q9HC16 whole entry, looked up): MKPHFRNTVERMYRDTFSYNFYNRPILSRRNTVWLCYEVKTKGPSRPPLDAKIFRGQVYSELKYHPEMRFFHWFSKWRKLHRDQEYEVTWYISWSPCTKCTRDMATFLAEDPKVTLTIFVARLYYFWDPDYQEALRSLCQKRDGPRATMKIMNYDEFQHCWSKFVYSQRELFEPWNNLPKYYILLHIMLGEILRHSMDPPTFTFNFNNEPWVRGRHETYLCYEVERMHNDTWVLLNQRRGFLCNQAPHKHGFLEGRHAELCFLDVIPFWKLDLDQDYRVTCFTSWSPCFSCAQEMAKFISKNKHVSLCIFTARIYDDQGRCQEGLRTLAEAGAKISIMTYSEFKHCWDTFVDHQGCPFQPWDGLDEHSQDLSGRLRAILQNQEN
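HeLa cells stably expressing Vif and C-terminally eYFP-tagged A3G, seeded overnight at 37 deg C, then exposed to compound by pintool overnight at 37 deg C. Rise in yellow fluorescence (Ex 488/Em 500-530, Acumen) marks blocked Vif-driven A3G degradation.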
Giardia kill: Small Molecules that selectively kill Giardia lamblia: qHTS. actives 0.15% (n = 340,000). Giardia lamblia trophozoite viability. AID 540267, 2011. activity change, % at 7.66 µM, hits read low; in the data active means activity change below about -80%; inconclusive means between about -30% and that limit;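 further: parasites exposed to compound for two days anaerobically before the ATP read; on the % scale 0 is the no-effect control and ±100 the full control effect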
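Luminescence from cellular ATP indicates surviving trophozoites (100 cells/well) following 48 hrs anaerobic compound treatment at 37 deg C; signal develops 15-30 min at room temperature.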
SW480 rereplic: A quantitative high throughput screen for small molecules that induce DNA re-replication in SW480 colon adenocarcinoma cells | SW480 DNA re-replication, Hoechst DNA content imaging, 48 h | Potency, µM (top dose mostly 46.1 µM), for inactives: at the top dose re-replication activation, most hits filed as activators | actives 1.8% (n = 340,000) | AID 624297, 2012; further: potency means the concentration at half of the fitted maximal effect; % of control where 0% means no effect; nearly all actives have a fitted effect of over 55% in size
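Quantitative HTS format with DMSO vehicle controls; 48 hr drug incubation at 37 C, then 40 min Hoechst staining and scanning imager measurement at 405 nm excitation.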
* hit, by the source's call; ? = inconclusive; . = no result shown; [ ] = remark or other dose. Shown are actives, neighbours in structure and some others; about 6.9% of the full set was active somewhere. Unless noted, the call rests on the fitted dose curve; in most records, active means well fitted curve in the direction sought with a large enough effect; inconclusive means small, poorly fitted or top-dose-only effect, or another doubt; inactive means no such curve, though single readings can be large; an effect the other way counts as inactive or inconclusive.

SMILES	Vif-A3F inh	IL-1B inflam inh	MCF10A rereplic	Vif-APOBEC3G blk	Giardia kill	SW480 rereplic
CC1(C)CC(=O)C=C(NCc2cccc(C(F)(F)F)c2)C1	1%	.	-5%	-2%	6	9.2µM*
Cc1ccc(Cc2c(C3CCCCC3)nc3ccc(C)cn23)cc1	.	-52*	.	?	.	.
O=c1c(-c2cc(-c3ccc(F)cc3)nc3c2COc2ccc(Cl)cc2-3)coc2ccc(F)cc12	1%	.	.	9%	.	.
O=C(COc1ccc(Cl)cc1)Nc1ccc(N2CCN(C(=O)c3ccco3)CC2)cc1	3%	?	?	-1%	-2	14%
CCN(CC)S(=O)(=O)c1ccc2c(c1)N(CC(=O)Nc1ccc(F)cc1F)C(=O)C1CCCN21 (configuration not stated)	-1%	.	.	-4%	.	.
CCCCNc1ncnc2c1nnn2C	-6%	.	.	0%	.	.
COc1cc(C2c3c([nH]c(=O)[nH]c3=O)Nc3ccc4ccccc4c32)ccc1O (configuration not stated)	0%	-97*	28%	1%	?	-11%
CCOc1cccc(C2C=C(c3ccc4c(c3)OCO4)NC(c3ccc(Cl)cc3)N2)c1O (configuration not stated)	.	.	.	-13%	-19	.
COc1cccc(-c2nnc3n2N=C(C(C)(C)C)CS3)c1	-1%	-93*	?	-13%	3	?
NC(=O)CCS(=O)(=O)CCN1CCCCC1	-9%	-4	-1%	1%	-16	-2%
CCCCc1c(O)c2ccccc2n(CCCC)c1=O	2%	23	-1%	1%	2	2%
Cc1cc2nc3c(=O)n(C4CCCCC4)c(=O)[nH]c3nc2cc1N	11µM*	16	?	8.9µM*	-9	?
COc1ccc(S(=O)(=O)N(C)c2nc3ccccc3n3c(CC(C)C)nnc23)cc1	-7%	21	12µM*	-10%	7	14%
O=C1/C(=C/c2ccc(O)c(O)c2)SC(=S)N1Nc1ccccc1	?	-62*	?	-2%	17	?
COc1ccc(NC2=C(Cl)C(=O)N(c3ccccc3)C2=O)c(OC)c1	4%	-22	11%	4%	7	-4%
O=C(Nc1nccs1)c1ccc(-c2ccccc2Cl)o1	-4%	-89*	1%	-6%	-26	1%
O=C(NCCc1c[nH]c2ccccc12)OCCCCOC(=O)NCCc1c[nH]c2ccccc12	1%	-51*	28%	-2%	5	0%
CC(=O)Nc1ccc(Nc2nnc(-c3ccc(C)c(S(=O)(=O)NCC4CCCO4)c3)c3ccccc23)cc1 (configuration not stated)	1%	-10	-5%	1%	20	-7%
C/C(=N/NC(=O)CN(c1ccccc1)S(=O)(=O)c1ccccc1)c1ccccc1O	-5%	49	-1%	-10%	-22	16µM*
Cc1ccc(-n2ccnc(NCCc3ccc(S(N)(=O)=O)cc3)c2=O)cc1C	-4%	.	.	1%	.	.
CCn1c(=S)sc2c(=O)n(-c3ccccc3)c(SC)nc21	0%	-16	-15%	0%	-2	2%
CC(C)(C)C1CCc2c(sc(NC(=O)CCC(=O)O)c2C(=O)Nc2ccccc2C(F)(F)F)C1 (configuration not stated)	-22%	.	.	-4%	.	.
COc1ccccc1/C=C/C=N/Nc1cccc(C(=O)O)c1	-11%	13	21µM*	-8%	6	7%
CCSC1=NSC2=NC(=O)/C(=C\c3coc4ccccc4c3=O)C(=N)N12	25µM*	0	18µM*	?	8	?
O=C(Nc1ccc(OC(F)F)c(Cl)c1)c1cccc(OC(F)F)c1	-6%	-55*	73%	6%	5	19%
SMILES	Vif-A3F inh	IL-1B inflam inh	MCF10A rereplic	Vif-APOBEC3G blk	Giardia kill	SW480 rereplic
CCCCCCCCCCN(CCCCCCCCCC)c1ccccc1	.	.	.	0%	.	.
Cc1ccc2[nH]c(=O)c(CN(Cc3ccccc3)C(=S)NCCCN(C)C)cc2c1	-9%	-87*	?	1%	-4	?
COc1cc(C(=O)Nc2ccccc2N2CCOCC2)ccc1OCc1c(C)noc1C	2%	?	1%	0%	0	-3%
CCC[C@@H](CN[C@@H](CNC)[C@H](C)CC)NCC1CCC(C(C)(C)C)CC1 (some centres not stated)	3%	-53*	?	-5%	7	-12%[9.22 µM]
Brc1ccc(CN2CCN(Cc3c[nH]c4ccccc34)CC2)cc1	-9%	?	?	-3%	9	?
CCOc1ccc(C(=O)N2CCN(Cc3cc(=O)n4nc(-c5ccccc5Cl)sc4n3)CC2)cc1	-12%	.	.	1%	.	.
CC(=O)N1CCCC1c1nc2ccccc2n1Cc1cccc(Cl)c1 (configuration not stated)	-8%	.	.	-2%	.	.
O=C(CNC(=O)c1cc(Cl)cc([N+](=O)[O-])c1)OCC(=O)N1CCCCC1	-3%	-74*	?	1%	?	-2%
c1ccc2c(c1)ncn2CCCCOc1ccc2c(c1)CCC2	-7%	-29	21µM*	7%	11	?
Cc1cc(NCCCO)n2nc(-c3cccs3)cc2n1	-17%	.	3%	0%	-1	-3%
O=C(c1ccco1)N(CCC(c1ccccc1)c1ccco1)Cc1ccc(F)cc1 (configuration not stated)	-16%	?	10µM*	0%	4	?
O=C(Nc1nc(-c2cc3ccccc3o2)cs1)c1ccc(S(=O)(=O)N2CCCC2)cc1	2%	-7	?	5%	-1	?
Cc1ccc(NC(=O)CN(C)CC(=O)Nc2ccc(F)c(F)c2F)c(Cl)c1	-13%	-19	0%	0%	13	-2%
O=[N+]([O-])c1ccc(N/N=C/c2cccc(O)c2)cc1	-3%	-88*	18µM*	-23%	9	?
CS(=O)(=O)c1ccccc1C(=O)Nc1ccc(-c2nc3ccccc3[nH]2)cc1	6%	-7	-4%	3%	-7	6%
CCCN(CCC)c1ncnc2c1cnn2-c1ccc(OC)cc1	3%	-65*	28%	0%	-8	26%
Cc1ccc(S(=O)(=O)N2CC(=O)Nc3ccccc32)c(C)c1NS(C)(=O)=O	-4%	13	-3%	0%	-4	-2%
COc1ccc(C(=O)NC(Nc2ccc(C)cc2)C(Cl)(Cl)Cl)cc1 (configuration not stated)	1%	-72*	5%	-1%	26	-8%
